# Screening data deposited in PubChem BioAssay by National Center for Advancing Translational Sciences (NCATS).
# The list is not random: actives were taken first. Their share in the collection is about 2%.
# TDP-43 yeast inh: TDP-43 toxicity inhibition in yeast; TDP-43 expressing yeast growth rescue, BacTiter-Glo, 24 h; Potency, µM (highest dose often 46.1 µM), without a hit: top-dose growth rescue (activation), most hits filed as activators; 410,000 compounds, 1.8% hits; AID 652104; also: % of control where 0% means no effect; nearly all actives have a fitted effect of over 50% in size
#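 Cell-based yeast growth screen: TDP-43 expression induced in galactose, inoculum OD600=0.02 after raffinose pregrowth to mid-log. Read-out BacTiter-Glo luminescence at 24 hr, 30 deg C; inhibition of toxicity seen as signal increase.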
# Abeta rescue: compounds reversing amyloid beta toxicity in yeast | 410,000 compounds, 0.063% hits | Potency, µM (titrated, usually from 46.1 µM), most hits filed as activators | yeast expressing A-beta42, growth rescue, OD600, 48 h; response scale: 0% DMSO, 100% iron-clioquinol control; also: nearly all actives have a fitted effect of over 55% in size
#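 Growth rescue measured by 600 nm absorbance after 48 h yeast culture at 30 C with compound. Values normalized between DMSO and an equimolar ferric chloride plus clioquinol control.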
# Rango-impB inh: prevents formation of the Rango-importin beta complex; Q14974; Potency, µM (doses to about 92.2 µM), for inactives: at the highest dose inhibition of complex formation; Rango CFP/YFP FRET sensor + importin beta, 45 min; 340,000 compounds, 0.031% hits; calls by dose curve;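 also: 0% = DMSO wells and 100% = buffer wells lacking importin beta; nearly all actives have a fitted effect of over 15% in size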
#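 FRET biosensor (snurportin 1 IBB flanked by EYFP and cerulean), 50 nM, with compound 5 min, then 0.125 microM importin beta in PBS, 1 mM DTT, 0.02% Tween-20, 0.1% BSA. CFP/YFP ratio read after 45 min at room temperature; pre-read flags interference.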
# aSyn rescue: alpha-synuclein toxicity inhibition in yeast; AID 652106; Potency, µM (series often up to 46.1 µM), for the others: at the top dose growth rescue (activation), hits mostly activators; 370,000 compounds, 0.14% hits; Yeast expressing alpha-synuclein, growth rescue, BacTiter-Glo, 24 h; also: % of control where 0% means no effect; nearly all actives have a fitted effect of over 65% in size
#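 Screening used galactose-induced yeast with toxic alpha-synuclein levels, exposed to compound for 24 hr at 30 deg C. Cell growth, read with BacTiter-Glo luminescence, gave the measured signal.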
# Rango dissoc inh: inhibitors of RanGTP-induced Rango-importin beta complex dissociation | O95149+P62826 | Biochemical FRET Rango-importin beta, RanGTP-induced dissociation | Potency, µM (series often up to 46.1 µM), for the others: at the top dose activity change, negative = inhibition | 340,000 compounds, 0.071% hits; calls by dose curve; also: % of control where 0% means no effect; nearly all actives have a fitted effect of over 45% in size
#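 Rango (0.1 uM)–importin beta (0.25 uM) complex; RanGTP-RCC1 trigger; 45 min RT; CFP/YFP FRET read.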
# ASM inhibitor: inhibitors of human secretory acid sphingomyelinase; P17405; placental ASM, HMU-PC fluorogenic substrate, 60 min; Potency, µM (doses to about 57.5 µM), without a hit: at the highest dose activity change, negative = inhibition, hits mostly inhibitors; 340,000 compounds, 0.006% hits; AID 504937
# Target sequence (P17405 47-631 limits assumed): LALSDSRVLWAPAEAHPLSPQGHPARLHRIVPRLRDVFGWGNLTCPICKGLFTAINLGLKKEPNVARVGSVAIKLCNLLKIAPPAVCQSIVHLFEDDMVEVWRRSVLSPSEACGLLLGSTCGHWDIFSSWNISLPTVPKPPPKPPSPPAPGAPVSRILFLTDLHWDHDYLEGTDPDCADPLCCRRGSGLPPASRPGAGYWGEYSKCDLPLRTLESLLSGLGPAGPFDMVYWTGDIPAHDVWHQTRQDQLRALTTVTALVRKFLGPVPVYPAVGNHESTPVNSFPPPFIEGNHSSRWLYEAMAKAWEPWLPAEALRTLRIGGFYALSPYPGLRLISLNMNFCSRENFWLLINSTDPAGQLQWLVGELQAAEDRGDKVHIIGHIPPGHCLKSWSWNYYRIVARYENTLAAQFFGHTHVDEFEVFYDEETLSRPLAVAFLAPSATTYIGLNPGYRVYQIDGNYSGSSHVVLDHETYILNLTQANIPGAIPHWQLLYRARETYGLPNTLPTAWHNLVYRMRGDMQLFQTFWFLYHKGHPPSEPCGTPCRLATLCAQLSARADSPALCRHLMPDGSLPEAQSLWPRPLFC
#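 Fluorescence read-out (Ex 386 nm, Em 447 nm) after stopping the reaction at pH 10. Enzyme: ASM from human placenta; substrate HMU-PC0, 9 uM final; 60 min, 37 °C. Compound preincubation 10 min, ambient temperature.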
# Starred values were filed as active, the others as inactive; i = inactive; ? = inconclusive; · = not tested or not shown. Unless noted, calls follow the shape of the dose curve; as a rule, active = well fitted curve in the direction sought with a large enough effect; inconclusive = small, poorly fitted or top-dose-only effect, or another doubt; inactive = no such curve, though single readings can be large; an effect the other way counts as inactive or inconclusive. Potency is read from the fitted curve at half-maximal effect.
SMILES,TDP-43 yeast inh,Abeta rescue,Rango-impB inh,aSyn rescue,Rango dissoc inh,ASM inhibitor
Clc1ccccc1Nc1ncnc2c1nnn2Cc1ccccc1,-8%,i,2%,-6%,13%,-2%
Cc1nc2nc(SCC(=O)NCCc3ccccc3)nn2c(C)c1Cc1c(F)cccc1Cl,22µM*,i,·,·,·,·
CCc1ccc(C2=CC(c3cccc(OC)c3OC)n3c(nc4ccccc43)N2)cc1 (stereo not given),1%,i,·,·,·,·
CCc1cc(SC#N)cc(C)c1N,18µM*,i,6%,-2%,19%,-2%
Cc1cccc(-c2nnc(SCc3ccccc3)o2)c1,11µM*,i,-2%,0%,-2%,-3%
CC1=C(C(=O)Nc2cccc(C)n2)C(c2ccc3c(c2)OCO3)C2=C(CC(c3ccco3)CC2=O)N1 (stereo not given),-2%,i,?,0%,18µM*,i
CCCC(=O)Nc1nc(-c2ccc3c(c2)OCCO3)cs1,10µM*,i,-2%,-19%,-8%,-1%
COc1cc2nc(N3CCCCC3)nc(NC3CC3)c2cc1OC,·,·,·,-3%,·,·
Cc1cccc(NC(=O)c2nc[nH]c2C(=O)N[C@@H](Cc2ccccc2)C(=O)OC(C)(C)C)c1,3%,i,2%,26%,-6%,-17%
O=C(NC(=S)NCc1ccccc1)c1cccs1,13µM*,?,1%,-13%,11%,-8%
Cc1ccc(C)c(N2CCN(S(=O)(=O)c3ccc(-c4coc(C)n4)cc3)CC2)c1,10%,i,·,0%,·,·
Cc1c(C(=O)NCc2ccc3c(c2)OCO3)sc(=O)n1Cc1ccc(-c2ccccc2)cc1,23%,i,·,-4%,·,·
CN1c2ccccc2Oc2nnc(Cl)cc21,11µM*,i,3%,16µM*,11%,i
CN(C)c1ccc(CNC(=O)c2cccn2-c2nnc(N3CCCCC3)s2)cc1,-13%,i,·,·,·,·
Cc1nc2nc(SCC(=O)Nc3ccccc3Cl)nn2c(C)c1Cc1ccccc1,?,i,·,·,·,·
Cc1ccc2[nH]cc(C(c3ccccc3)c3ccc(Cl)s3)c2c1 (stereo not given),?,i,·,·,·,·
O=C(Nc1ccc(Cl)cc1)c1ccc(OCC2CCCO2)cc1 (stereo not given),12%,i,-3%,-9%,-8%,-1%
COC(=O)c1ccc(-n2c(/C=C/c3cc(OC)c(OC)c(OC)c3)nc3cc(Cl)ccc3c2=O)cc1,22%,i,·,·,·,·
CN(CC(=O)Nc1ccc(F)c(F)c1F)C(=O)/C=C/c1ccco1,-2%,i,1%,0%,0%,0%
CCc1ccc(C(C)NC(=S)NCc2ccc(F)cc2)cc1 (stereo not given),27%,4.5µM*,-1%,-9%,9%,-5%
O=C(N/N=C/c1ccc(N2CCOCC2)cc1)c1ccccc1OCCOc1ccccc1,25µM*,i,?,4%,?,438%
O=C(CSc1ncc(-c2ccccc2)[nH]1)Nc1ccccc1,0%,i,5%,-5%,12%,0%
COc1ccc(-c2ccc(C(=O)Nc3cccc(NS(C)(=O)=O)c3)c3occc23)c(C)c1,14µM*,i,·,-7%,·,·
O=C(c1cc(-c2ccc(Br)cc2)n[nH]1)N1CCN(S(=O)(=O)c2ccc(Br)s2)CC1,25%,i,·,·,·,·
c1ccc2c(c1)CCN(c1nc3ccccc3n3cnnc13)C2,35µM*,i,0%,-6%,-8%,-22%
SMILES,TDP-43 yeast inh,Abeta rescue,Rango-impB inh,aSyn rescue,Rango dissoc inh,ASM inhibitor
CCOC(=O)c1c(C)oc2ncnc(Nc3ccc(OCC)cc3)c12,12%,i,·,·,·,·
Cc1ccc(CNCc2ccccc2Cl)s1,6%,i,·,-4%,·,·
CC[N+](C)(C(=O)O)/C(=C\c1ccccc1)c1ccnc2ccccc12 (stereo not given),·,·,·,5%,·,·
CCOC(=O)c1cnc2ccc(C)cc2c1Nc1ccc(OCc2ccccc2Cl)cc1,22µM*,i,·,·,·,·
CCOC(=O)c1ccc(NC(=O)CCc2c(C)nc3nc[nH]n3c2=O)cc1,11%,i,·,·,·,·
CC(Cc1cccs1)NC(=O)Nc1ccc(Cl)cc1 (stereo not given),22µM*,i,0%,-13%,-6%,-1%
COc1ccc2c(c1)CC=C1C2CCC2(C)C(=O)C(=NO)CC12 (stereo not given),11µM*,i,-2%,6%,-14%,?
CCOC(=O)CSC1=NC(=O)/C(=C/c2ccc(Br)cc2)S1,11µM*,i,3%,-31%,-14%,8%
Nc1nc(SCc2ccccc2)sc1C(=O)N1CCCCC1,13µM*,i,·,16%,·,·
O=[N+]([O-])c1ccc(Nc2nccc(Cl)n2)cc1,5.6µM*,i,?,3%,5%,1%
Cc1nc(N)nc(N)c1-c1ccc(Cl)c(Cl)c1,-3%,i,5%,3%,2%,2%
CCc1cc(SC#N)cc(C)c1NC(=O)CCl,?,i,-4%,13%,15%,9%
Cc1ccc(-c2ccc(/C=N/O)o2)cc1[N+](=O)[O-],13µM*,i,0%,-19%,6%,-2%
O=[N+]([O-])/C=C/c1cn(Cc2ccc(Cl)cc2)c2ccccc12,4%,i,-1%,1%,1%,·
N#Cc1c([N+](=O)[O-])cc([N+](=O)[O-])cc1S(=O)(=O)Cc1ccccc1,11µM*,i,0%,-64%,-1%,-1%
CCCc1nc(SCC(=O)Nc2nc3c(s2)CCCC3)c2ccccc2n1,1%,i,0%,-9%,-10%,-14%
Cc1ccc(CCNC(=O)CSCc2nc(-c3ccc(C)cc3)oc2C)cc1,25µM*,i,·,·,·,·
COC(=O)c1ccc(CSc2nnc3ccc4ccccc4n23)cc1,35µM*,i,·,·,·,·
CC1C/C(=C/c2cccn2C)C(=O)/C(=C/c2cccn2C)C1 (stereo not given),13µM*,i,?,5%,?,-26%
COc1cccc(C2=CC(=O)C[C@H](c3ccc(Cl)cc3)C2)c1,13µM*,i,2%,11%,10%,-12%
O=c1[nH][nH]c2c1[C@H](c1ccc(F)cc1)O[C@H](C1CCCCC1)C2,32µM*,i,·,1%,·,·
Fc1ccc(-c2cc(C(F)(F)F)nc(NCC3CCCO3)n2)cc1 (stereo not given),?,i,1%,-17%,-15%,7%
